# Hit rate of the full screen: of about 11,000 compounds, about 310 (2.8%) were called active. Rule as the data show it: active = activity change below about -85%; inactive = the rest. Many of the other results were omitted from the sample, so actives are more common in it than they were.
# Test system: intestinal alkaline phosphatase [Mus musculus]
# Experiment: mouse intestinal phosphatase enzyme activation – biochemical, luminescence, single concentration, confirmation (AID 434970)
# Conditions: purified mouse IAP, CDP-Star luminescence, 30 min, at 10 µM; activation factor: measured here: IAP activation factor, stronger effect = higher value; activity change, negative = activation: stronger effect = lower value
SMILES,activation factor,"activity change, negative = activation"
COc1ccc(C2/C=C\CN(C(=O)OCC3c4ccccc4-c4ccccc43)CC(=O)N2Cc2cccc(F)c2)cc1 (stereo unspecified),1.1,-10.4% (inactive)
CCOc1ccc(NC(=O)CS(=O)CC(=O)NC2CCCc3ccccc32)cc1 (stereo unspecified),1,-0.45% (inactive)
CCN(CC)C(=O)[C@H]1CC(CC(=O)NCCC2=CCCCC2)C(=O)N2CCc3c([nH]c4ccc(OC)cc34)[C@]12C (stereo partly specified),1.07,-7.45% (inactive)
COc1ccc(-c2nnn(CC(=O)NC3CCCc4ccccc43)n2)cc1OC (stereo unspecified),1.06,-5.8% (inactive)
CCOC(=O)Cn1cnc([N+](=O)[O-])n1,0.92,8% (inactive)
CCOC(=O)Cc1cc(=O)n(-c2nc3ccccc3s2)[nH]1,0.806,19.4% (inactive)
CCOc1cccc(CN2CCC(n3nccc3NC(=O)CCCc3ccccc3)CC2)c1,2.3,-130% (active)
C[C@@H]1CN([C@@H](C)CO)C(=O)c2cccc(NC(=O)Nc3ccc(F)cc3)c2O[C@@H]1CN(C)Cc1ccc(Oc2ccccc2)cc1,2.17,-117% (active)
COC(=O)c1ccc(N2CCN(C)CC2)c(NC(=O)c2cc3ccccc3o2)c1,1.03,-3.1% (inactive)
O=C(Nc1ccc(SC(F)F)cc1)c1cccc2nc3ccccc3nc12,0.946,5.4% (inactive)
Cc1cc(C)nc(-n2nc(C)c3c(C(F)(F)F)cc(=O)[nH]c32)n1,1.03,-2.7% (inactive)
Cc1ccc(NC(=O)CCn2nc(C)cc2C)cc1,1.12,-11.6% (inactive)
COc1ccc(OC)c(NS(=O)(=O)c2ccc(NC(C)=O)cc2)c1,0.988,1.15% (inactive)
COc1cccc(-c2csc(NC(=O)Nc3ccccc3)n2)c1,2.11,-111% (active)
Cc1ccc(-c2cc(C(F)F)n3ncc(C(=O)N4CCN(c5cccc(C)c5C)CC4)c3n2)cc1,0.892,10.8% (inactive)
S=C(NCC1COc2ccccc2O1)Nc1ccc(Br)cc1 (stereo unspecified),1.68,-68.1% (inactive)
Cc1cc(C)cc(C(=O)N(NC(=O)Nc2ccc(Cl)cc2)C(C)(C)C)c1,4.22,-322% (active)
Cc1cc(C)c(S(=O)(=O)NNC(=O)C2CCN(Cc3ccccc3)CC2)c(C)c1,0.968,3.2% (inactive)
C#CCOCCOCCOCCNc1nc(N2CCN(C(=O)CCCCCCCCCCNC(=O)[C@H](CCCCN)n3cc(C)nn3)CC2)nc(N2CCN(C(=O)CCCCCCCCCCNC(=O)[C@H](CCCN=C(N)N)n3cc(C[C@@H](C)CC)nn3)CC2)n1,3.95,-295% (active)

SMILES,activation factor,"activity change, negative = activation"
Cc1ccc(NC(=O)C2CCN(C(=O)NC3CCCCC3)CC2)cc1Cl,1.21,-20.9% (inactive)
COc1ccc(NC(=O)NC[C@@H]2CC[C@@H](Cc3ccc(-c4ccccc4)cc3)O2)cc1,2.82,-182% (active)
CC(NC(=S)NC1CCC(C(C)(C)C)CC1)c1ccccc1 (stereo unspecified),1.7,-69.9% (inactive)
CCOC(=O)C1C(C(=O)OC)=C(C2=CCCCC2)c2ccccc2N1S(=O)(=O)C(F)(F)F (stereo unspecified),0.97,3% (inactive)
CCCc1[nH]nc2c1C(Cc1ccccc1)C(C#N)=C(N)O2 (stereo unspecified),0.921,7.85% (inactive)
COc1cccc(NC(=O)Nc2cc(NC(=O)Nc3cccc(OC)c3)c(C)nc2C)c1,1.65,-65.3% (inactive)
COc1cccc(NC(=S)NC2CC3CCCC(C2)N3CC(C)C)c1 (stereo unspecified),1.72,-71.5% (inactive)
CC(=O)Nc1ccc(-n2cnnn2)cc1,1.04,-3.5% (inactive)
CC1CCCC(NC(=S)Nc2ccc(SC(F)F)cc2)C1C (stereo unspecified),2.09,-109% (active)
Cn1cc(CN2CCC(C(=O)Nc3cccc(-c4cccc(F)c4)c3)CC2)cn1,2.29,-129% (active)
COc1ccc(-n2c(COc3ccccc3)nnc2SCC(N)=O)cc1,0.967,3.3% (inactive)
COc1ccc(CCNC(=O)c2ccc(Cl)cc2)cc1,1.08,-8.2% (inactive)
O=C(Nc1cnn(Cc2ccc(Cl)c(Cl)c2)c1)C12CC3CC(CC(C3)C1)C2,1.17,-16.9% (inactive)
O=S(=O)(NCc1cccs1)c1cccc(S(=O)(=O)N2CCCCC2)c1,0.903,9.65% (inactive)
O=C(NCc1ccccc1)c1cc2nc(C3CC3)cc(C(F)(F)F)n2n1,0.96,4% (inactive)
COC(=O)c1cccc(NC(=O)Nc2ccc(Cl)cc2)c1,1.48,-47.6% (inactive)
NC(=O)c1c(NC(=O)CSc2nnc(-c3ccco3)n2-c2ccccc2)sc2c1CCC2,0.759,24.1% (inactive)
NC1=NC2(CCCCC2)N(c2ccc(F)cc2)C(N)=N1,0.95,4.95% (inactive)
CCN1CCN(CCC(=O)Nc2cccc(OC)c2)CC1,0.925,7.45% (inactive)

# Source: PubChem BioAssay AID434970 (Sanford-Burnham Center for Chemical Genomics, 2010)
